Experimental data as given in the supplement of paper PMC6555819.

Key:
Assay in all cases: PBM binding z-score (relative to random genomic background probes); higher = stronger binding; sequences stand for … in GC…GCGATTGACAGCGTAGAATGAAGG
[1] = system: RARb homodimer (NR concentration 270 nM)
How it was run: (§1)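 Random background probes are the reference for binding z-scores. These scores derive from regression-normalized fluorescence on custom Agilent 4×180K protein-binding microarrays incubated 1 h with ligand-free nuclear receptor dimers. Binding was detected with antibodies against each partner (one per run).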

[2] = system: RARg:RXRa (NR concentration 270 nM, RXRa partner concentration 90 nM)
How it was run: as §1

[3] = system: RARg homodimer (NR concentration 270 nM)
How it was run: as §1

[4] = system: RXRa DBDmut IVT, anti-RXR (DBD mutation: RXRa K156A/R161A, NR concentration 90 nM)
How it was run: as §1

[5] = system: RXRa homodimer (NR concentration 180 nM)
How it was run: as §1

[6] = system: THRa:RXRa (NR concentration 90 nM, RXRa partner concentration 90 nM)
How it was run: as §1

[7] = system: THRa homodimer (NR concentration 90 nM)
How it was run: as §1

[8] = system: VDR homodimer (NR concentration 270 nM)
How it was run: as §1

[9] = system: VDR:RXRa (NR concentration 270 nM, RXRa partner concentration 90 nM)
How it was run: as §1

Row | Sequence | PBM binding z-score [1] | PBM binding z-score [2] | PBM binding z-score [3] | PBM binding z-score [4] | PBM binding z-score [5] | PBM binding z-score [6] | PBM binding z-score [7] | PBM binding z-score [8] | PBM binding z-score [9]
1 | CCGAGTTGGTTACGAGGGGGCATTCAGTGCGAAT | 1.81 | 1.91 | 1.44 | 2.58 | 1.02 | 2.46 | 0.911 | 4.2 | –
2 | CGAACTAGGTCAAAGGACAGAGAAAGGCGACGTA | 2.7 | 4.29 | 4.46 | 1.73 | 3.38 | 2.44 | 0.0564 | 0.391 | –
3 | CATACTAGGTCAAAGGTCAAAGTCGAGCCAACCA | 5.51 | 8.9 | 7.33 | 3.12 | 9.95 | 4.98 | 2.11 | 3.51 | –
4 | CAAACTAGGCCAAGGTCAAAGTCGGTTTGTGCCA | 3.85 | 4.2 | 4.17 | 2.06 | 3.91 | 3.77 | 2.36 | 3.23 | –
5 | ACAGACAGGTGAGTGAAGGTCACTCAGCTGGACG | 3.64 | 3.32 | 3.72 | -0.197 | 2.89 | 3.41 | 0.198 | 0.819 | –
6 | CGTCCAAGGGCAATGCTAGGTCAGTGAAAGCATT | 3.04 | 3.71 | 2.64 | 0.887 | 0.71 | 2.98 | 0.346 | 0.429 | –
7 | CTCGAAAGGTCGTGCTCAGGTGAGTATGCCAAAC | 2.94 | 5.26 | 3.88 | 2.18 | 4.88 | 4.11 | 0.926 | 0.764 | –
8 | CGTCCAAGGTCAATGCTAGGTCACTGAAAGCATT | 5.18 | 7.94 | 6.93 | 3.59 | 5.56 | – | 3.87 | 3.43 | 5.55
9 | CCGAGTAGGTTACGAGGGGGAATTCAGTGCGAAT | 0.662 | 1.53 | 1.1 | 0.572 | 1.09 | 1.79 | 0.0868 | 0.419 | –
10 | CAAACTAGGTCAAAGGTCAAAGCCGAGCCAACCA | 5.47 | 8.97 | 7.51 | 2.57 | 10.7 | – | 1.74 | 2.99 | 6.79
11 | CTATGTAGGTTAAGGGGGTCAGTCAGTTTGAAAG | 3.63 | 4.2 | 3.72 | 1.75 | 4.08 | 3.17 | 1.89 | 3.99 | –
12 | TCGAGTAGGTTACGGGGGCATGCAGGGATGAAGA | 2.19 | 3.5 | 2.31 | 1.35 | 2.78 | 3.28 | 0.997 | 1.92 | –
13 | ATATGTAAGTTAGGGTCATTCAGAAAGTAGGGAA | 3.04 | 4 | 3.02 | 2.47 | 5.33 | 4.05 | 2.85 | 3.96 | –
14 | CCTACTGGGCCATTCAGAGGTCATTGTTCATATG | 4.14 | 4.19 | 2.88 | 1.2 | 3.37 | 3.23 | 1.38 | 3.59 | –
15 | CTATGTAGGTTTAGGGGGTCATTCAGTTTGAAAG | 3.42 | 4.23 | 3.14 | 2.35 | 4.8 | 3.52 | 1.9 | 5.35 | –
16 | ATATGTAGGTTAGGCTCATTCAGAAAGTAGGGAA | 0.0368 | 0.252 | 0.612 | 0.0964 | 0.205 | 0.086 | -0.237 | -0.178 | –
17 | TCTAGTAGGTTACGGGGGCATTCAGGGATGAAGA | 2.73 | 3.98 | 3.21 | 2.95 | 3.28 | 4.01 | 2.2 | 3.82 | –
18 | TCGAGTAGGTTACGAGGGCATTCAGGGATGAAGA | 1.43 | 1.55 | 1.13 | 0.248 | 1.58 | 3.1 | 0.0603 | 1.27 | –
19 | CGAACTAGGTCAGAACAGTACAGTGAAGGATGAT | 1.96 | 2.46 | 3.33 | 0.94 | 1.27 | 1.83 | 0.222 | 0.229 | –
20 | TAGCCTAGGTGATTGGGCCAGTATAGTACGCATC | -0.159 | -0.276 | -0.119 | -0.669 | -0.198 | -0.224 | -0.512 | -0.67 | –
21 | CGTCCAAGGTCAGTGAGGTCAGTGAATGCCGAGT | 5.33 | 5.76 | 6.56 | 3.28 | 4.61 | – | 4.36 | 5.33 | –
22 | ATATGTAGGTTAGGATCATTCAGAAAGTAGGGAA | 0.531 | 0.593 | 0.675 | 0.541 | 1.01 | 0.577 | 0.347 | 0.616 | –
23 | TCCAGTAGGTTACGGGGGCATTCAGGGATGAAGA | 2.45 | 3.99 | 3.38 | 2.49 | 3.03 | 3.96 | 1.63 | 3.69 | –
24 | ACTTGGAGGACAAAGGTCAGAGCTACGCCAGTGA | 4.32 | 6.26 | 5.66 | 1.71 | 5.24 | 3.55 | 0.496 | 1.62 | –
25 | CGAACTAGGTAAAGGACAGTGAATCTCCGCACGC | 0.899 | 0.243 | 0.583 | 0.0169 | 0.286 | – | -0.0591 | -0.21 | -0.323
26 | TAGCCTCGGTCATTGGGCCAGTATAGTACGCATC | 1.53 | 1.54 | 2.62 | -0.363 | 0.223 | 0.029 | -0.772 | -0.289 | –
27 | CGTCCAAGGTAAGAGAGGTCAGTGAATGCCGAGT | 3.65 | 2.87 | 3.04 | 0.742 | 2.46 | 2.91 | 1.13 | 1.93 | –
28 | CGGACTAGGTCAAAGGACAGTGAAAGGCGACGTA | 2.91 | 3.97 | 4.51 | 1.33 | 3.02 | 2.57 | 0.589 | 0.288 | –
